# Assay outcomes: PubChem, National Center for Advancing Translational Sciences (NCATS)
# LASV entry inh = Lassa virus entry inhibition; AID 540256; Lassa virus pseudotype entry inhibition, cell reporter; 300,000 compounds, 1.2% hits; Potency, µM (titrated, usually from 37.9 µM), for the others: top-dose activity change, negative = inhibition, actives largely listed as inhibitors; calls by dose curve; tested in HEK293 cells; note: nearly all actives have a fitted effect of over 50% in size
# HCV inh = inhibitors of hepatitis C virus infection | Huh7.5.1 HCVcc-Cre infection, luciferase reporter, 44 h | Potency, µM (series often up to 41.8 µM), inactives show at the highest dose activity change, negative = inhibition, actives largely listed as inhibitors | 340,000 compounds, 3.4% hits
#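 Cells seeded at 1,000/well and cultured 4 h, then compounds added followed by HCVcc-Cre virus (~0.5 moi). After 44 h further culture, luciferase substrate was added, plates held 15 min at room temperature, and luminescence read for 15 sec.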
# FMDV antiviral = antivirals against foot and mouth disease virus | FMDV antiviral cell-based qHTS | Potency, µM (doses to about 57.9 µM), for the others: at the top dose activity change, negative = inhibition, usual class: inhibitors | 410,000 compounds, 1.2% hits | AID 1159524; calls by dose curve; tested in HEK293T cells; note: read-out not given here; nearly all actives have a fitted effect of over 45% in size
# Marburg entry inh = blocks Marburg virus binding to or entry into cells. Marburg virus pseudotyped entry inhibition, cell reporter. Potency, µM (doses to about 37.8 µM), inactives show at the highest dose activity change, negative = inhibition, hits mostly inhibitors. 300,000 compounds, 1.8% hits; calls by dose curve; tested in HEK293 cells
# RE007 growth inh = less growth of the S. pombe RE007 Vpr strain; AID 651644; 360,000 compounds, 0.21% hits; Potency, µM (titrated, usually from 92.2 µM), for the others: at the highest dose activity change, negative = less growth, usual class: inhibitors; S. pombe RE007 Vpr strain, BacTiter-Glo ATP luminescence, 24 h; active = well fitted falling curve with a large enough effect; inconclusive = small, poorly fitted or top-dose-only effect; inactive = no such curve, though single readings can be large or run the other way; note: nearly all actives have a fitted effect of over 50% in size
#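 Fission yeast RE007 carrying one integrated HIV-1 vpr copy, seeded at OD 0.01 in PMG+AL medium with 23 nL pinned compound. Grown 24 h at 30 degrees; viability read by BacTiter-Glo luminescence after 5 min.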
# Sm TGR block = blocks Schistosoma mansoni thioredoxin glutathione reductase. Potency, µM (top dose mostly 114 µM), for inactives: at the top dose activity change, negative = inhibition, usual class: inhibitors. purified TGR, DTNB reduction, TNB absorbance 405 nm. AID 485364. 360,000 compounds, 3% hits. Q962Y6; note: nearly all actives have a fitted effect of over 60% in size
#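 Kinetic colorimetric format: TGR-catalysed, NADPH-driven DTNB reduction monitored via TNB absorbance. Enzyme dispensed at 20 nM; compound exposure 15 min at room temperature before reaction start.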
# Active calls of the source: *; ? = inconclusive; . = not tested or not shown; [ ] = another dose, or the depositor's remark. Rows were chosen to be rich in hits. Some 7.2% of all compounds tested hit in one or more screens of this group. Unless noted, calls come from the whole dose curve; as a rule, active = well fitted curve in the direction sought with a large enough effect; inconclusive = small, poorly fitted or top-dose-only effect, or another doubt; inactive = no such curve, though single readings can be large; an effect the other way counts as inactive or inconclusive. % is set by controls: 0 for no effect and ±100 for the full control effect; potency is the fitted concentration of half-maximal effect.
SMILES,LASV entry inh,HCV inh,FMDV antiviral,Marburg entry inh,RE007 growth inh,Sm TGR block
O=C(Nc1ccc(F)c(F)c1)C(c1ccccc1)N1Cc2ccccc2C1=O (stereo unspecified),10%[46.1 µM],.,37%,.,.,3%
COc1ccc(CN2CCc3c(c(=O)n4ncc(C(=O)N5CCN(c6ccccc6OC)CC5)c4n3C)C2)cc1,?,.,?,.,.,0%
Cc1nc2ccc(NS(=O)(=O)c3ccc(F)c(C)c3)cc2[nH]1,.,7.1µM*,-10%,.,-6%,0%
Cc1ccc(NC(=O)/C=C/c2ccco2)cc1F,?,.,11%,.,.,14µM*
CCNC(=O)/C(C#N)=C/c1c(N2CCN(C)CC2)nc2c(C)cccn2c1=O,7%,-1%,-7%,?,3%,6%
O=C(Nc1ccc([N+](=O)[O-])cc1)Nc1ccc2c(c1)OCCO2,?,?,-9%,?,-1%,2%
Cc1nnc(SCC(=O)c2cc(C)n(C3CC3)c2C)s1,?,?,-9%,?,4%,-19%
Cn1c(=O)c2c(nc(NCc3ccccc3)n2CCCc2ccccc2)n(C)c1=O,?,?,-23%,?,1%,-5%
CNC(=O)OC1CC2CC1[C@H]1CCCCN1C2=O (stereo partly specified),.,.,-9%,.,12%,.
COc1ccccc1C(=O)NCC1(N2CCN(C)CC2)CCCCC1,2%[46.1 µM],.,-16%,?,.,6%
CN(C)S(=O)(=O)c1ccc(C(=O)Nc2ccnn2C2CCCCC2)cc1,-16%,-28%,28µM*,?,7%,-28%
C#CCOCCOCCOCCNc1nc(N2CCN(C(=O)CCCCCCCCCCNC(=O)[C@H]([C@@H](C)CC)n3cc(CCCCCN)nn3)CC2)nc(N2CCN(C(=O)CCCCCCCCCCNC(=O)[C@H](CCCCN)n3cc(CCCC(=O)O)nn3)CC2)n1,.,11µM*,?,.,11%,-4%
Cn1c(SCc2cccc(F)c2)nc2c([nH]c3ccccc32)c1=O,-3%[46.1 µM],.,0%,.,.,1%
CCOC(=O)c1ccc(N2C(=O)c3n[nH]c(-c4ccco4)c3C2c2ccc([N+](=O)[O-])cc2)cc1 (stereo unspecified),23µM*,14µM*,?,?,17%,-1%
COc1ccc(OC)c(CCNC(=O)c2cc3cccc4c3n2CC(C)S4)c1 (stereo unspecified),-11%[46.1 µM],.,-21%,.,.,6%
OCCN1CCN(Cc2ccc3c(c2)CN(Cc2cnc(-c4ccccc4)s2)CCO3)CC1,.,.,-11%,.,.,.
C#CCNC(=O)C1=C[C@H](C2CCCCC2)[C@@H](CCCO)[C@H](OCC)O1,.,1%,-14%,.,12%,18µM*
COc1ccc(CN2CCCC(n3cc(C(=O)NC4CCCC4)nn3)C2)c(O)c1 (stereo unspecified),.,.,-20%,.,.,.
COc1ccc(CNC(=O)Cn2ncc3c(=O)oc4ccc(C)cc4c32)c(OC)c1,4%[46.1 µM],.,-9%,6%[46.1 µM],.,-13%
CCc1nc2ccccc2c(C(=O)Nc2ccc(F)cc2)c1C,.,7%,-4%,.,-16%,1%
COc1cccc(CNC(=O)c2c(OC)cc(=O)n3c2CCN(C(=O)C2CC24CCCC4)CC3)c1 (stereo unspecified),.,.,-11%,.,.,.
COc1cc(-c2cnc3ccccc3c2)cc2c1OCCN(C(=O)CCC(=O)c1ccc(F)cc1)C2,.,.,-12%,.,.,.
CC1(C)CC2(CC(c3ccccc3F)c3ccc(O)c(O)c3O2)NC(=S)N1 (stereo unspecified),?,-3%,-18%,-3%[46.1 µM],-16%,1.1µM*
N/C(Cc1ccc(Cl)cc1Cl)=N\OC(=O)c1cccs1,-30%,8%,-8%,?,18µM*,-5%
COc1cc(OC)cc(C(=O)NCCc2csc(-c3ccc(C(F)(F)F)cc3)n2)c1,3%[46.1 µM],.,?,.,.,-12%
SMILES,LASV entry inh,HCV inh,FMDV antiviral,Marburg entry inh,RE007 growth inh,Sm TGR block
CCCCn1c(NS(=O)(=O)c2ccc(C)cc2)c(S(=O)(=O)c2ccccc2)c2nc3ccccc3nc21,5%,?,-21%,-2%,30%,-4%
Cc1ccc(O)c(C(=O)CC(=O)c2ccccc2Cl)c1,?,5µM*,20%,?,?,.
Cc1cc(Br)c2[nH]c3c(c2c1)CCCC3=O,-1%,10µM*,-1%,-8%[46.1 µM],-24%,1%
COc1ccc2nc(NC(=O)C3CCCN(S(=O)(=O)c4c(C)noc4C)C3)sc2c1 (stereo unspecified),.,?,-27%,-5%,11%,7%
CCc1ccc(CNC(=O)c2cccc(-n3c(C)nc4cccnc43)c2)cc1,-1%[46.1 µM],.,?,.,.,0%
CCOC(=O)c1sc(NC(=O)c2cccs2)cc1C,?,?,50%,?,-21%,-18%
CC(=O)Oc1cc2c(C(=O)NCCCN3CCOCC3)c(C)oc2c2ccccc12,-2%,11µM*,-22%,?,5%,35µM*
CCOC(CCn1c(SCc2cccc([N+](=O)[O-])c2)nc2ccccc2c1=O)OCC,4%,?,?,?,-4%,-18%
COc1cc(OC)cc(C(=O)NC(=S)NCc2ccco2)c1,?,0%,11%,17%,0%,?
O=C(COc1ccc([N+](=O)[O-])cc1)Nc1ccc(N2CCN(C(=O)c3ccco3)CC2)cc1,4%[46.1 µM],11µM*,?,6%[46.1 µM],-2%,35µM*
C[C@H]1[C@H](O)[C@@H](N=[N+]=[N-])CCO[C@H]1c1ccccc1,.,.,.,-12%[14.2 µM],.,.
CCN(CC(=O)Nc1ccc(NC(C)=O)cc1)C(=O)/C=C/c1ccccc1,-9%,13%,-9%,-10%,-5%,5%
COc1ccc(-c2cn[nH]c2-c2ccc(OCc3ccccc3)cc2O)cc1,3.5µM*,?,-48%,?,?,10%
COc1ccc(C(=O)NC(=S)NCc2ccco2)cc1Br,2%,-27%,-19%,12%,-27%,50µM*
Cc1nnsc1NC(=O)OCc1ccc(Cl)cc1Cl,3%,-26%,0%,2%,-6%,9%
Cc1ccccc1Nc1nc(N)nc(CSc2nc3ccccc3c(=O)n2C)n1,?,?,16µM*,?,12%,1%
COc1ccccc1C(=O)NC(=S)Nc1cccc2cc(O)ccc12,?,?,1%,-25%[46.1 µM],-8%,.
Cc1cc(C(=O)COc2cccnc2[N+](=O)[O-])c(C)n1Cc1cccs1,?,?,7.9µM*,?,-12%,4%
